From PubChem BioAssay
Only some compounds are listed: those with a hit (about 3.4% of all), similar ones and a draw of the others.
TEAD-YAP inh – TEAD-YAP interaction inhibition; inhibition, % at 9.12 µM; HEK-TIYL cells, TEAD-Gal4/YAP UAS-luciferase luminescence; hit rate 1.4% among 640,000; AID 1259422; in the data active = inhibition above about 32%
MITF primary – human MITF inhibition, primary screen; AlphaScreen MITF homodimerization, bead proximity signal; hit rate 0.91% among 650,000; O75030; inhibition, % at 2.6 µM; in the data active = inhibition above about 50%
FBW7 activator – human FBW7 E3 ligase activation, primary screen | normalized activity (activation), % at 26.1 µM | Q969H0 | AlphaScreen FBW7–phospho-cyclin E peptide binding, activator screen | hit rate 0.13% among 650,000; in the data active = normalized activity above about 1.9%;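 note: purified mutant Fbw7 with reduced substrate affinity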
GPR151 activ – activates the human receptor GPR151 | PathHunter beta-arrestin GPR151 cells, luminescence | activation, % at 11.2 µM | hit rate 1% among 650,000 | AID 1508602; in the data active = activation above about 4.9%
GPR151 conf act – human GPR151 activation, confirmation screen; shares compounds with GPR151 activ; GPR151 PathHunter beta-arrestin cells, luminescence, 90 min; % of EA-reagent control over plate median; activation, % at 11.2 µM; 6,700 tested, under 10 active; AID 1508609;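 active = mean percent activation across replicates above the confirmation screen cutoff of 4.91%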
GPR119 counter – activates human GPR119 in a GPR151 counter-screen. shares compounds with GPR151 activ. GPR119 PathHunter beta-arrestin cells, luminescence, 90 min; 0 = compound-well median, 100 = enzyme-acceptor control. activation, % at 11.2 µM. hit rate 0.3% among 6,700. AID 1508611;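 active = mean percent activation in the counterscreen above 29.09%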;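 note: counterscreen on off-target GPR119 to flag nonselective hits from the GPR151 activator screen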
Hits are given with their value; . = inactive; / = no result given; ! = a repeat was not active.

SMILES | TEAD-YAP inh | MITF primary | FBW7 activator | GPR151 activ | GPR151 conf act | GPR119 counter
COc1ccccc1CNC(=O)CC1C(=O)NCCN1CCC(C)C (centres undefined) | . | . | . | 5.8 | . | .
CCOC(=O)c1ccc(N2C(=O)CC(Cc3ccc(Cl)cc3)C2=O)cc1 (centres undefined) | . | . | . | 9.6 | . | .
Nc1nc(NCc2nc3ccccc3[nH]2)cc(-c2csc3ccccc23)n1 | . | . | . | 5.6 | . | .
CC[C@@H](Cn1nnc2ccccc2c1=O)NC(=O)Cc1ccc(F)cc1 | . | . | . | . | / | /
Nc1c(C(=O)c2ccc(Cl)cc2)sc2nc3c(cc12)CCCC3 | . | . | . | . | / | /
O=C(CN1CCC(NC(=O)c2ccc(F)cc2)CC1)NC1CC1 | . | . | . | . | / | /
COc1ccccc1NC(=O)N1CCC(c2nc(-c3cccc(C(F)(F)F)c3)no2)CC1 | . | . | . | 11 | . | .
Cc1nc2c(C(=O)NC3CCCCC3)cnn2c(C)c1Cc1ccc(F)cc1 | . | . | . | 5.0 | . | .
CCOC(=O)c1c(-c2ccc(C)o2)csc1NC(=O)c1cccs1 | . | . | . | 8.2 | . | .
COc1ccc(CCC(=O)Nc2nnc(C3CCCCC3)s2)cc1 | . | . | . | . | / | /
O=C(Nc1ccc(N2CCOCC2)cc1)C1CC(=O)N(Cc2ccccc2)C1 (centres undefined) | . | . | . | 7.6 | . | .
CCCCNC(=O)C1C2C=CC3(CN(Cc4ccccc4Cl)C(=O)C13)O2 (centres undefined) | . | . | . | 5.7 | . | .
CC(NC(=O)C12CC3CC(CC(C3)C1)C2)C(=O)N1CCOCC1 (centres undefined) | . | . | . | 5.0 | . | .
CCOC(=O)C1CCN(CCC(=O)Nc2cc([N+](=O)[O-])ccc2OC)CC1 | . | . | . | . | / | /
CCCCN(CC)c1cnn(-c2ccccc2)c(=O)c1N | . | . | . | 9.2 | . | .
CNC(=O)c1c(NC(=O)c2c(F)cccc2F)sc2c1CCC2 | . | . | . | . | / | /
CCN1CCN(CCCNC(=O)CCCNC(=O)Cn2cnc3sc4c(c3c2=O)CCCC4)CC1 | . | . | . | . | / | /
O=C(Nc1ccc(-c2nn[nH]n2)cc1)[C@H]1Cc2ccccc2CN1 | . | . | . | . | / | /
COC(=O)c1ccc(C2C3=C(CC(c4ccc(C)cc4)CC3=O)Nc3ccccc3N2C(C)=O)cc1 (centres undefined) | . | . | . | 6.6 | . | .
CCNc1nc(C)cc(NCc2ccccc2)n1 | . | . | . | . | / | /
Cc1cccc(NC(=O)c2cc3cc([N+](=O)[O-])ccc3oc2=N)c1C | . | . | . | . | / | /
CCCNC(=O)c1cncc(Nc2ccccn2)c1 | . | . | . | . | / | /
Cc1cc(NC(=O)Cc2ccc(F)cc2)ccc1N1CCCC1=O | . | . | . | 5.0 | . | .
CCc1ccc(N=C2N=C(N)c3ccccc32)cc1 | . | . | . | . | / | /
CCOC(=O)c1cnc2c(C)c(C)ccc2c1NCc1ccco1 | . | . | . | . | / | /
SMILES | TEAD-YAP inh | MITF primary | FBW7 activator | GPR151 activ | GPR151 conf act | GPR119 counter
CCCCNC(=O)CSc1ncnc2sc3c(c12)CCC3 | . | . | . | . | / | /
CCCCOC(=O)c1ccc(NC(=O)c2ccc(C3CCCCC3)cc2)cc1 | 32.6 | . | . | 7.2 | . | .
O=[N+]([O-])c1ccc(-c2cn3cc(Cl)ccc3n2)cc1 | . | . | . | . | / | /
Cc1cc(C)n2nc(NCc3ccccc3Cl)nc2n1 | . | . | . | 5.1 | . | .
O=C(c1cc(-c2cccc(Cl)c2)nc2ccccc12)N1CCOCC1 | . | . | . | 11 | . | .
O=c1[nH]c(N/N=C/c2cc([N+](=O)[O-])ccc2O)nnc1Cc1ccccc1 | . | . | . | 6.2 | . | .
O=C(CSc1nnc2ccc(-c3ccco3)nn12)N1CCCCC1 | . | . | . | . | / | /
CCOc1ccc(NC(=O)COc2ccccc2Br)cc1 | . | . | . | 5.0 | . | .
CC(=O)Nc1ccc(S(=O)(=O)Nc2ccc(S(=O)(=O)N3CCc4ccccc43)cc2)cc1 | . | . | . | . | / | /
O=C(Nc1c2c(nn1-c1ccc([N+](=O)[O-])cc1)CSC2)c1ccc(Br)o1 | . | . | . | 5.2 | . | .
